# Assay outcomes from PubChem.
# MazF activator: MazEF (E. coli) toxin RNase activation. P0AE70. FAM/BHQ RNA-DNA oligo cleavage fluorescence, 5 h. activation, % at 20 µM. 0.32% of 350,000 active. AID 504720; in the data active = activation above about 50%
# Vc quorum ag: induces V. cholerae light production without autoinducers; V. cholerae BH1578 lux reporter, luminescence, 6 h; activation, % at 18.7 µM; 0.16% of 350,000 active; AID 588436; in the data active = activation mostly above about 9.7%, no sharp cut-off; inconclusive = no clear call, values can overlap the other calls; inactive = mostly below about 3.7%
# BoNT-F LC inh: BoNT F light chain protease inhibition; Multiplex microsphere protease cleavage assay, flow cytometry; inhibition, % at 10 µM; 0.22% of 360,000 active; AID 588497; in the data active = inhibition above about 35%, passing the limit was not always enough; inconclusive = no clear call, values can overlap the other calls; note: plate controls were buffer without enzyme for full effect and enzyme alone for no effect
# Anthrax LF prot: anthrax lethal factor protease inhibition | P15917 | multiplex microsphere protease cleavage assay, LF | inhibition, % at 10 µM | 0.12% of 360,000 active | AID 588501; note: plate controls were buffer without enzyme for full effect and enzyme alone for no effect
# Bead autofluor: compound fluorescence in toxin protease inhibitor counterscreen; compound autofluorescence counterscreen, microsphere flow cytometry; hits give high values; fluorescence intensity (test concentration not listed); 3.1% of 360,000 active; AID 624483; in the data active = fluorescence intensity above about 16000; inconclusive = no clear call, values can overlap the other calls
# BoNT A protease: BoNT A light chain protease inhibition | multiplex microsphere protease substrate cleavage, flow cytometry | inhibition, % at 10 µM | 0.17% of 360,000 active | AID 588499; note: plate controls were buffer without enzyme for full effect and enzyme alone for no effect
# BoNTA LC inh 1: blocks botulinum neurotoxin A light chain protease. shares compounds with BoNT-F LC inh. multiplex microsphere protease assay, flow cytometry. inhibition, % at 10 µM. 3% of 720 active. AID 602139; in the data active = inhibition above about 32%
# BoNT-F LC CP1: inhibitors of Botulinum neurotoxin F light chain protease | shares compounds with BoNT-F LC inh | multiplex microsphere protease cleavage assay, flow cytometry | inhibition, % at 10 µM | 720 tested, under 10 active | AID 602140; call rule not given here
# LF protease CP1: blocks anthrax lethal factor protease; 720 tested, under 10 active; multiplex microsphere protease cleavage assay, LF; AID 602142; shares compounds with BoNT-F LC inh; inhibition, % at 10 µM; call rule not given here
# * hit, by the source's call; i = inactive; ? = inconclusive; / = no result given. The list is not random: actives were taken first. Their share in the collection is about 3.9%. Cut-off read from the data, not from the text of the source, unless noted: active = inhibition above about 30%; inconclusive = no clear call, values can overlap the other calls; inactive = below that.
SMILES,MazF activator,Vc quorum ag,BoNT-F LC inh,Anthrax LF prot,Bead autofluor,BoNT A protease,BoNTA LC inh 1,BoNT-F LC CP1,LF protease CP1
CCCCN(C)C(=O)c1cc2cc3ccc(OC)cc3nc2s1,4,i,-4,-7,3426,1,0,-2,0
CCc1nc(SCC(=O)NCCc2ccccc2)n[nH]1,9,-1,35*,-6,3454,1,1,0,3
CC(C(=O)c1ccccc1)[n+]1cccc(Br)c1 (centres undefined),2,0,1,-7,3789,0,/,/,/
Cc1ccc2cc(C(c3nnnn3C3CCCC3)N3CCOCC3)c(=O)[nH]c2c1C (centres undefined),6,0,3,14,9655,1,/,/,/
COc1cc(CC(NC(C)=O)C(=O)NC2CCN(C(=O)c3ccc(C)cc3)CC2)cc(OC)c1 (centres undefined),10,i,43*,5,2861,0,-1,-5,0
COc1cccc(CN2CCN(Cc3cccc(F)c3)CC2)c1,-18,-1,24,3,3451,-2,/,/,/
Cc1ccc(C)c2[nH]c(=O)c(C(c3nnnn3C3CCCC3)N3CCOCC3)cc12 (centres undefined),6,i,-4,-1,25756*,-3,0,-1,-1
CCC(=O)Nc1nnc(S(=O)(=O)N(C)c2cc(C)cc(C)c2)s1,-1,-1,42*,8,3945,-2,1,1,1
CCc1c(C)nc2ncnn2c1Nc1ccc(C)cc1,6,i,-38,-2,3741,-2,/,/,/
CCOC(=O)C1CCN(C(c2cc3ccc(C)c(C)c3[nH]c2=O)c2nnnn2C2CCCCC2)CC1 (centres undefined),-21,1,38*,12,60118*,33*,-2,-5,-4
CCn1c(SCC(=O)c2c[nH]c3ccccc23)nc2cc(S(=O)(=O)N3CCOCC3)ccc21,-28,-1,-16,18,5805,49*,15,-11,10
COc1cc(OC)c(/C=N/NC(=O)COc2cccc3cccnc23)c(OC)c1,11,0,-10,1,5963,0,/,/,/
O=C(Nc1ccc2nc(-c3cccs3)c(-c3cccs3)nc2c1)N1CCOCC1,-4,0,29,41*,18209*,68*,39*,2,16
Cc1cccc(C)c1NC(=O)C(c1ccccc1)N1CCC(Cc2ccccc2)CC1 (centres undefined),/,/,2,-4,5355,0,/,/,/
O=[N+]([O-])c1cccc(-c2cn3nc(-c4ccccc4)c(-c4ccccc4)nc3n2)c1,-1,1,48*,33*,4123,67*,40*,10,24
Cc1cccc(NC(=S)NNC(=O)c2csc(C)c2)c1,-5,4,-9,1,2051,0,/,/,/
CC(C)NC(=O)c1ccc(COc2cc(Cl)ccc2Cl)o1,2,i,-2,-2,3636,-2,/,/,/
Nc1[nH]c(C(=O)c2ccccc2)c(-c2c(F)cccc2F)c1C(=O)c1ccc(Cl)c(Cl)c1,/,/,-10,-7,4249,1,/,/,/
CCOc1c(Br)cc(C(N)=O)cc1OCc1ccccc1,-7,-1,36*,-1,2607,3,-2,0,0
CSc1ccc(CN(C)CC(=O)NCCc2ccccc2)cc1,-3,i,40*,3,3529,2,-1,-2,-4
COc1cccc(C(=O)NCc2ccc3c(c2)OCO3)c1,-5,i,36*,4,3829,-2,0,-4,0
COc1cc(C(C)=O)ccc1OC(=O)c1cc2cccc(OC)c2oc1=O,27,1,0,2,4568,1,/,/,/
CCOc1ccccc1NC(=O)c1cc(SC)ccc1Cl,-7,0,-1,3,4374,1,/,/,/
COc1ccc(CC(=O)NCc2ccc3c(c2)cc(C)n3C)cc1,-29,i,-53,-15,1840,91*,1,-5,-3
COc1ccc(CCNC(=O)C2CCN(S(=O)(=O)N3CCOCC3)CC2)cc1OC,-1,i,36*,0,11415,4,-2,3,-1
SMILES,MazF activator,Vc quorum ag,BoNT-F LC inh,Anthrax LF prot,Bead autofluor,BoNT A protease,BoNTA LC inh 1,BoNT-F LC CP1,LF protease CP1
Cc1ccc(C(=O)Nc2scc(-c3ccccc3)c2C(=O)O)cc1,0,i,36*,11,3585,5,0,-4,6
COc1ccc(OC)c(CN2CCN(C(=O)CCNC(=O)c3ccc(Br)cc3)CC2)c1,2,0,1,-2,?,34*,0,2,0
O=C(CCCn1c(SCC(=O)NCCc2ccccc2)nc2ccccc2c1=O)NCC1CCCO1 (centres undefined),3,1,-5,0,3293,0,/,/,/
CCOc1cc(/C=N/NC(=O)C(=O)NC)cc(Br)c1O,5,i,0,2,8109,0,/,/,/
CN1CCN(C(=O)c2cc3c(c(-c4cccc(-c5cc6ccccc6o5)c4)n2)[C@@H](CCO)N(S(=O)C(C)(C)C)C3)CC1 (some centres undefined),/,/,-4,-4,6026,0,/,/,/
Nc1nc2ccccc2nc1N1CCCC1,-12,0,42*,1,11493,32*,-1,1,1
COc1ccc(NS(=O)(=O)c2cc(C(=O)N(C)CCc3ccccn3)ccc2Cl)cc1,-15,i,0,-1,3632,0,/,/,/
CSCCC(NC(=O)c1ccc(Cl)cc1Cl)C(=O)N(C)Cc1nc2ccccc2c(=O)[nH]1 (centres undefined),-8,-1,3,2,4618,0,/,/,/
COc1ccc(NC(=O)CSc2nc(N)c3cc4c(nc3n2)CC(C)(C)OC4)cc1,-18,-1,47*,11,4147,4,0,3,2
COc1cccc(OCCNC(=O)c2cc(OC)c(OC)c(OC)c2)c1,-6,-1,40*,-14,3054,0,-1,0,2
CCc1cn(S(=O)(=O)c2ccccc2OC)nc1N,17,0,0,-2,7756,0,/,/,/
CC(C)OC(=O)CC1C(=O)NCCN1C(=S)NC(=O)c1ccccc1 (centres undefined),-18,1,35*,-3,2567,2,-1,-4,-5
C=CCn1c(N2CCCC2)nc2c1c(=O)n(C)c(=O)n2C,1,i,16,44*,3562,0,1,-2,4
NC(=O)C1CCN(C(c2ccccc2)c2nnnn2C2CCCC2)CC1 (centres undefined),5,i,13,3,3152,1,/,/,/
CCOc1ccc(C(=O)Nc2ncccc2Cl)cc1,-1,i,3,0,2387,0,/,/,/
COC(=O)Cn1cnc2c(nnn2-c2ccc(C)cc2)c1=O,5,i,3,-5,10946,-1,/,/,/
c1ccc(-c2cn3nc(-c4ccccc4)c(-c4ccccc4)nc3n2)cc1,-86,i,24,46*,5284,76*,62*,11,28
